Screening results deposited in PubChem by National Center for Advancing Translational Sciences (NCATS).
The sample as a whole holds a higher share of hits than the screen did.
Pf Dd2 inh: blocks in vitro growth of P. falciparum Dd2; 120,000 compounds, 4.3% hits; P. falciparum Dd2 growth, SYBR Green, 72 h; Potency, µM (series often up to 28.9 µM), usual class: inhibitors; active = well fitted inhibition curve with a large enough effect; note: nearly all actives have a fitted effect of over 65% in size
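Readout: SYBR Green fluorescence, 485 nm excitation, 535 nm emission, after ~16 h lysis at 37C. Before that, Dd2-infected red cells (2.5% hematocrit) grew 72 h with compound, 29 uM top final concentration.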
Large screens that a line does not name were inactive.

Cc1noc(-c2cn(C3CCN(C(=O)c4ccccc4)C3)nn2)n1 (stereo not given)	none
CCOC(=O)C1CCN(C(=O)CC(c2ccc(OC)c(OC)c2)c2c[nH]c3c(CC)cccc23)CC1 (stereo not given)	Pf Dd2 inh 1.3µM
CC(C)c1noc(-c2cccn3c(CNC(=O)c4ccco4)nnc23)n1	none
CNC(=O)[C@@H]1CN(C(=O)c2ccc(Br)o2)C[C@H]1c1n[nH]c(C)n1	none
Cc1ccn2c(Nc3ccc(F)cc3)c(-c3ccccn3)nc2c1	Pf Dd2 inh 4.5µM
Cc1ccc(CNC(=O)N2CCCCCCNC(=O)[C@@H]3CCC[C@@H]32)cc1	none
C1CC(OCC2CC2)CN1 (stereo not given)	none
COc1ccc(CNC(=O)c2cc3cc4ccc(C)cc4nc3o2)cc1	none
Cc1ccc2oc(-c3ccc(NC(=O)c4cccc(F)c4)c(C)c3)nc2c1	none
Cc1ccc(-c2nnc(Nc3cccc(C(F)(F)F)c3)c3ccccc23)cc1S(=O)(=O)N1CCOCC1	Pf Dd2 inh 10µM
COc1ccc2[nH]cc(CCNC(=O)C3Cn4cccc4C(=O)N3CC(C)C)c2c1 (stereo not given)	none
COc1ccccc1C1C=C(c2ccc(Cl)cc2)Nc2nc(-c3ccc(Cl)cc3)nn21 (stereo not given)	Pf Dd2 inh 2.8µM
Cc1ccncc1C(=O)N1C[C@@H](COc2ccccc2)[C@H](C(N)=O)C1	none
O=C(c1cccs1)N1CCC(O)(c2ccccc2)[C@H](N2CCCC2)C1 (stereo not given in full)	Pf Dd2 inh 1.4µM
NS(=O)(=O)CCCC(=O)N1CCC(c2ncc[nH]2)CC1	none
CCc1cccc2c(C(CC(=O)N3CCCC3)c3cccc(Cl)c3)c[nH]c12 (stereo not given)	none
CC(C)CC(=O)NCCc1noc(C2CC2)n1	none
COc1ccc(OCC(=O)N2CCN(C(=O)c3cc(OC)c(OC)c(OC)c3)CC2)cc1	none
O=C(Cn1cccc1-c1nc(-c2ccccc2)no1)NCCCc1ccccc1	none
O=c1c2nc(-c3ccc(O)c(F)c3)ccc2ncn1-c1ccccc1	Pf Dd2 inh 12.6µM
O=C(NCc1cccnc1)C1CCC(=O)N(Cc2cccc(C(F)(F)F)c2)C1 (stereo not given)	none
Cc1nc(-c2ccccc2Br)cc([C@H]2CN3CC[C@H]2C[C@@H]3CNC(=O)c2cccs2)n1	none
Clc1ccc(-c2cnc([C@@H]3COCCN3Cc3cnc[nH]3)[nH]2)cc1	none
COCCN1C(=O)c2[nH]nc(-c3c(C)cc(C)cc3O)c2C1c1cccc(O)c1 (stereo not given)	none
Cn1c(CN2CCOC[C@H]2c2ncc(-c3ccc(Cl)cc3)[nH]2)nc2ccccc21	Pf Dd2 inh 10µM
COc1ccc(CN2CCNc3cc(Nc4ccccc4)ncc3C2)cc1O	none
CCN1C(=O)C2(CCN(C(=O)C3CCCCC3)CC2)c2ccccc21	none
COc1cccc(C(=O)N2CCC(n3c(=O)[nH]c4ccccc43)CC2)c1	none
CCOC(C)c1ccc(-c2cc(C)n[nH]c2=O)cc1 (stereo not given)	none
Cc1ccc(CN2CCC3(CCNCC3)C2)c(Cl)c1Cl	Pf Dd2 inh 12.6µM
COc1ccc(CNC(=O)N2[C@H]3CC[C@@H]2c2cnc(-c4ccccc4)nc2C3)cc1	Pf Dd2 inh 11µM
Cc1cc(C(F)(F)F)nn1CC(=O)N1CC(CO)C2(CCNCC2)C1 (stereo not given)	none
O=C(Nc1cccc(-c2nnc3n2CCCC3)c1)C1CCCC1	none
CCOCC(=O)N1CCn2nc(Cc3ccccc3)cc2C1	none
COc1cccc(-c2cn3c(n2)N(C(=O)C2CCC2)CCC3)c1	none
O=C(C1CC1)N1CC[C@](O)(c2ccccc2)[C@H](N2CCCC2)C1	none
Cc1ccc(-c2onc(C)c2C)cc1S(=O)(=O)N1CCCCC1	none
CCN1CCC2(CCC1=O)CN(Cc1cc(C#N)n(CC)c1)CCN2C (stereo not given)	none
C#C[C@H]1CN2CC[C@H]1C[C@@H]2CNCc1cccc(C#N)c1	Pf Dd2 inh 14µM
CNC(=O)C1CCN(C(=O)c2cc(COc3ccc4c(c3)OCO4)[nH]n2)C1 (stereo not given)	none
COc1ccc(-c2cn3c(n2)sc2cc(C(=O)NC4CCCCC4)ccc23)cc1	none
Clc1cccc(-c2noc(-c3ccc(NCC4COCCO4)nc3)n2)c1 (stereo not given)	none
O=C(N[C@@H]1CN(Cc2cccc(F)c2)C[C@H]1CO)c1ccccc1	none
CCC(C)NC(=O)NCCc1noc(-c2ccncc2)n1 (stereo not given)	none
CN(C)CCNC(=O)c1n[nH]c2c1CN(C(=O)c1cc(F)ccc1Cl)CC2	none
COc1ccc(CN2CCCCC23Cc2ccccc2CN(C(=O)CCC(=O)O)C3)cc1 (stereo not given)	none
CCN(CC)CC(C)NCc1ccccc1 (stereo not given)	none
CN1CCC(C(=O)N2Cc3ccccc3CC3(CCN(Cc4cccnc4)C3)C2)CC1 (stereo not given)	none
